Assays:
Test in all cases: DAPPL (digital affinity profiling via proximity ligation, sequencing); 10 mM Tris-HCl pH 7.5, 50 mM NaCl, 1 mM DTT, 4% glycerol, room temperature, 30 min; GST-TFs on glutathione beads, 16-mer random dsDNA library, 0.1% formaldehyde crosslink after washing; high values mean tight binding
Conditions in all cases: protein: recombinant; tags: N-terminal GST; dsDNA, one strand shown
FLI1 = target: T1, FLI1 (Homo sapiens, UniProt Q01543 1-452)
T1 sequence: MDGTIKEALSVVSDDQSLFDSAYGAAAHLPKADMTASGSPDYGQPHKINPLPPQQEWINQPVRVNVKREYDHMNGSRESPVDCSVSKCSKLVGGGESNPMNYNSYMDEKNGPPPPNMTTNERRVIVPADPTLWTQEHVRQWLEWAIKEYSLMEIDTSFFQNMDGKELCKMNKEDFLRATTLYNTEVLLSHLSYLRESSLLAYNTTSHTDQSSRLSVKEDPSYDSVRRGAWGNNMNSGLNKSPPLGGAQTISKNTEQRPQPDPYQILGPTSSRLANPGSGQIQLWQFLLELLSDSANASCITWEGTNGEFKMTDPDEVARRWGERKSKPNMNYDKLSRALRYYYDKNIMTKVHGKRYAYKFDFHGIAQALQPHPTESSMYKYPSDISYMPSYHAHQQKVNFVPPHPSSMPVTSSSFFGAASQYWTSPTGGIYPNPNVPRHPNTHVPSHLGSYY
Outline: (§1)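 Each value of binding signal is a hexamer's read frequency for a factor divided by the same hexamer's frequency in the tag-only sample. Barcoded, bead-captured GST fusions of human transcription factors made in yeast were pooled with that sample and incubated with 200 nmole of a random double-stranded 16-mer DNA library in Tris/NaCl/DTT/glycerol buffer at room temperature for 30 min. Washing, 0.1% formaldehyde crosslinking, proximity ligation, PCR and Illumina NextSeq500 sequencing followed.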

ELK1 = target: T2, ELK1 (Homo sapiens, UniProt P19419 1-428)
T2 sequence: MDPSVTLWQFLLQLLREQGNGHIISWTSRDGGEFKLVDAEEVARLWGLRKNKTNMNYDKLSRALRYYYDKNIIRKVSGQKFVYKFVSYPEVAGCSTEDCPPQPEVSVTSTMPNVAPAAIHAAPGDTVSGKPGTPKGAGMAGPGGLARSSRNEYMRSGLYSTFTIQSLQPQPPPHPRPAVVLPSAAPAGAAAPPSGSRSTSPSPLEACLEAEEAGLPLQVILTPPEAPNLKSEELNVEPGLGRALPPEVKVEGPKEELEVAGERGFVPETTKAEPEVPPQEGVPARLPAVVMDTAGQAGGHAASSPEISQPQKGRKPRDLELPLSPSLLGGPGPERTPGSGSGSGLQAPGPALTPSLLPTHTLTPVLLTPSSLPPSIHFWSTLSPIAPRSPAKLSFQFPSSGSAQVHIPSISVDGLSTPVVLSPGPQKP
Outline: as §1

GABPA = target: T3, GABPA (Homo sapiens, UniProt Q06546 1-454)
T3 sequence: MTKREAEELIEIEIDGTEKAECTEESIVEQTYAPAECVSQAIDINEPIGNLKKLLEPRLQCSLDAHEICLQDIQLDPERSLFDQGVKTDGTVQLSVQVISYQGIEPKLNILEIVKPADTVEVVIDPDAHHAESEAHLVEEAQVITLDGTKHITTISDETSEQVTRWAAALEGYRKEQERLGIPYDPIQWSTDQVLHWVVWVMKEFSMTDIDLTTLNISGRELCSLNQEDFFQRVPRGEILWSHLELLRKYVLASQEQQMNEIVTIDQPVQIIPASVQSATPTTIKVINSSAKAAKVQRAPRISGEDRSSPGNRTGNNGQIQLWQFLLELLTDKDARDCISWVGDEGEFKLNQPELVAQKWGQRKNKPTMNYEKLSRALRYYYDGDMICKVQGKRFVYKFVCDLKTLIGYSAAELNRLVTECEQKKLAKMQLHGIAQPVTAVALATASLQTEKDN
Outline: as §1

ERG = target: T4, ERG (Homo sapiens, UniProt P11308 1-479)
T4 sequence: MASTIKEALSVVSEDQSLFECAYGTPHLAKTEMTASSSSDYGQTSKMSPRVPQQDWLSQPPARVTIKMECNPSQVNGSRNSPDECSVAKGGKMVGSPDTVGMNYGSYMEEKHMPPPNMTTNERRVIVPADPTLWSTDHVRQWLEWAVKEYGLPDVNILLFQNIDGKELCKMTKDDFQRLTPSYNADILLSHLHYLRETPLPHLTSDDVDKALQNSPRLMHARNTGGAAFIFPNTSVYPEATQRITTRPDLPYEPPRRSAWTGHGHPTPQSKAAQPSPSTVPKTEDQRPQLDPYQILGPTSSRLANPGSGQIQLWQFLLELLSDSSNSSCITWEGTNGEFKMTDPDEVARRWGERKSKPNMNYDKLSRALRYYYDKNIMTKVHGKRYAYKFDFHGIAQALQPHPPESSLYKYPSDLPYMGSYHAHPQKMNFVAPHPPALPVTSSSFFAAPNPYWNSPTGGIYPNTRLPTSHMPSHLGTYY
Outline: as §1

ELF1 = ELF1 (Homo sapiens, UniProt P32519 1-619)
ELF1, sequence (P32519 whole entry): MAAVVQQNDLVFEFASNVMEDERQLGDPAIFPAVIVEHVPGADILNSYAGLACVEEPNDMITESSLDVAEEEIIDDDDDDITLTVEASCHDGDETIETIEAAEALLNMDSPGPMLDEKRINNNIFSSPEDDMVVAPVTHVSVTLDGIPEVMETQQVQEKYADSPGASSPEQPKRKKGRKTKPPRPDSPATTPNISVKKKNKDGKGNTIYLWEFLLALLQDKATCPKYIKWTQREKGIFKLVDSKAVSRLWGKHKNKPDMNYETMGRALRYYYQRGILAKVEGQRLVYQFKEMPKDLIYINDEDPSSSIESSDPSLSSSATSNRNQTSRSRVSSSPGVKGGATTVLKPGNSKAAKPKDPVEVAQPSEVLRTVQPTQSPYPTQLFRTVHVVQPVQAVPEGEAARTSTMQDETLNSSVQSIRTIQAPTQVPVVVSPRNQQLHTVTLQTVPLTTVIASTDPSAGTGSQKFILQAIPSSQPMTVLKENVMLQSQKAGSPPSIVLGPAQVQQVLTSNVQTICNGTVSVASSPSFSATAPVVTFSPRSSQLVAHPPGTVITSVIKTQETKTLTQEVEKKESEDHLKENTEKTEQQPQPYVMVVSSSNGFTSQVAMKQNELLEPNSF
Outline: as §1

EHF = target: T5, EHF (Homo sapiens, UniProt Q9NZC4 1-300)
T5 sequence: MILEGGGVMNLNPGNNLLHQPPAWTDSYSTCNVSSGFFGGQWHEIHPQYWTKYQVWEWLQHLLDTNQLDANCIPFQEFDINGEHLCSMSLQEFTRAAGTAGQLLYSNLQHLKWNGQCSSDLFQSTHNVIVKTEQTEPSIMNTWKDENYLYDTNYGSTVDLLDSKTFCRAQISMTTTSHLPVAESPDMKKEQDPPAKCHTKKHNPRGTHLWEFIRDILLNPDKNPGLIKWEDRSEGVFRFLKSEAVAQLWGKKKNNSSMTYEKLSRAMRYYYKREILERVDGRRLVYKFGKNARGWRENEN
Outline: as §1

SPI1 = SPI1 (Homo sapiens, UniProt P17947 1-270)
Outline: as §1

SPIB = SPIB (Homo sapiens, UniProt Q01892 1-262)
SPIB, sequence (Q01892 whole entry): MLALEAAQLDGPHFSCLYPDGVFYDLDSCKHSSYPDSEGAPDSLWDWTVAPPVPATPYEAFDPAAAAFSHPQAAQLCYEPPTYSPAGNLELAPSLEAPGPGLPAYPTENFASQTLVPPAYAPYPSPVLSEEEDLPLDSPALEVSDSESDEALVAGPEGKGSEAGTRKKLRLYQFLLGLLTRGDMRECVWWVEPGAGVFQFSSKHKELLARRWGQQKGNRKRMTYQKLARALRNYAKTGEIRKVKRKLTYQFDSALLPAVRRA
Outline: as §1

ELK3 = target: T6, ELK3 (Homo sapiens, UniProt P41970 1-407)
T6 sequence: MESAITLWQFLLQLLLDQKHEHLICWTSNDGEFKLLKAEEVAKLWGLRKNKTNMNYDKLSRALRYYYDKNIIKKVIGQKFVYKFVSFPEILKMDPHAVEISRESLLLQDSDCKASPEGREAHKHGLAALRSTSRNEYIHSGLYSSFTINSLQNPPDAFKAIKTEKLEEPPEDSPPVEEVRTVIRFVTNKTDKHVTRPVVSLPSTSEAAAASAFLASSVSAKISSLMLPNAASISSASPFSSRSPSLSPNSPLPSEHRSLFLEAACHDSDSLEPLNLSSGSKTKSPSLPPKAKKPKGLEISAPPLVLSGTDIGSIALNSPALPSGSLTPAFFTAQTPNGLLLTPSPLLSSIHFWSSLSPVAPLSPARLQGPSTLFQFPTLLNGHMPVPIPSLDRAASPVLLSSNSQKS
Outline: as §1

Sequence | binding signal (FLI1) | binding signal (ELK1) | binding signal (GABPA) | binding signal (ERG) | binding signal (ELF1) | binding signal (EHF) | binding signal (SPI1) | binding signal (SPIB) | binding signal (ELK3)
TCCTCT | 1.58 fold enrichment (6-mer frequency, TF over GST control) | 1.57 fold enrichment (6-mer frequency, TF over GST control) | 1.57 fold enrichment (6-mer frequency, TF over GST control) | 1.7 fold enrichment (6-mer frequency, TF over GST control) | 1.64 fold enrichment (6-mer frequency, TF over GST control) | 1.7 fold enrichment (6-mer frequency, TF over GST control) | 2.95 fold enrichment (6-mer frequency, TF over GST control) | 1.72 fold enrichment (6-mer frequency, TF over GST control) | 1.6 fold enrichment (6-mer frequency, TF over GST control)
ATCTGT | 1.25 fold enrichment (6-mer frequency, TF over GST control) | 1.24 fold enrichment (6-mer frequency, TF over GST control) | 1.18 fold enrichment (6-mer frequency, TF over GST control) | 1.19 fold enrichment (6-mer frequency, TF over GST control) | 1.18 fold enrichment (6-mer frequency, TF over GST control) | 1.11 fold enrichment (6-mer frequency, TF over GST control) | 1.13 fold enrichment (6-mer frequency, TF over GST control) | 1.14 fold enrichment (6-mer frequency, TF over GST control) | 1.07 fold enrichment (6-mer frequency, TF over GST control)
CCTTTG | 1.32 fold enrichment (6-mer frequency, TF over GST control) | 1.3 fold enrichment (6-mer frequency, TF over GST control) | 1.4 fold enrichment (6-mer frequency, TF over GST control) | 1.37 fold enrichment (6-mer frequency, TF over GST control) | 1.38 fold enrichment (6-mer frequency, TF over GST control) | 1.42 fold enrichment (6-mer frequency, TF over GST control) | 1.47 fold enrichment (6-mer frequency, TF over GST control) | 1.28 fold enrichment (6-mer frequency, TF over GST control) | 1.18 fold enrichment (6-mer frequency, TF over GST control)
GGTCTA | 1.12 fold enrichment (6-mer frequency, TF over GST control) | 1.05 fold enrichment (6-mer frequency, TF over GST control) | 1.06 fold enrichment (6-mer frequency, TF over GST control) | 1.08 fold enrichment (6-mer frequency, TF over GST control) | 1.05 fold enrichment (6-mer frequency, TF over GST control) | 1.23 fold enrichment (6-mer frequency, TF over GST control) | 1.02 fold enrichment (6-mer frequency, TF over GST control) | 1.05 fold enrichment (6-mer frequency, TF over GST control) | 1.24 fold enrichment (6-mer frequency, TF over GST control)
ATGCGG | 1.3 fold enrichment (6-mer frequency, TF over GST control) | 1.22 fold enrichment (6-mer frequency, TF over GST control) | 1.2 fold enrichment (6-mer frequency, TF over GST control) | 1.22 fold enrichment (6-mer frequency, TF over GST control) | 1.2 fold enrichment (6-mer frequency, TF over GST control) | 1.31 fold enrichment (6-mer frequency, TF over GST control) | 1.56 fold enrichment (6-mer frequency, TF over GST control) | 1.32 fold enrichment (6-mer frequency, TF over GST control) | 1.23 fold enrichment (6-mer frequency, TF over GST control)
ACTGAA | 1.07 fold enrichment (6-mer frequency, TF over GST control) | 1.27 fold enrichment (6-mer frequency, TF over GST control) | 1.24 fold enrichment (6-mer frequency, TF over GST control) | 1.11 fold enrichment (6-mer frequency, TF over GST control) | 1.2 fold enrichment (6-mer frequency, TF over GST control) | 1.1 fold enrichment (6-mer frequency, TF over GST control) | 1.23 fold enrichment (6-mer frequency, TF over GST control) | 1.07 fold enrichment (6-mer frequency, TF over GST control) | 1.09 fold enrichment (6-mer frequency, TF over GST control)
CATGCT | 1.33 fold enrichment (6-mer frequency, TF over GST control) | 1.2 fold enrichment (6-mer frequency, TF over GST control) | 1.21 fold enrichment (6-mer frequency, TF over GST control) | 1.23 fold enrichment (6-mer frequency, TF over GST control) | 1.23 fold enrichment (6-mer frequency, TF over GST control) | 1.24 fold enrichment (6-mer frequency, TF over GST control) | 1.11 fold enrichment (6-mer frequency, TF over GST control) | 1.25 fold enrichment (6-mer frequency, TF over GST control) | 1.3 fold enrichment (6-mer frequency, TF over GST control)

From article PMC7862700, “An all-to-all approach to the identification of sequence-specific readers for epigenetic DNA modifications on cytosine”
